This passage reports binding signal results from article PMC11006913.

Chain of HOXB9 (P17482 171-250 R186Q): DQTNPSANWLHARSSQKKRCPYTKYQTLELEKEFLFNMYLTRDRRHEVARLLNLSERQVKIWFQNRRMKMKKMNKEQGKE
Chain of HOXA4 (Q00056 201-287 W262F): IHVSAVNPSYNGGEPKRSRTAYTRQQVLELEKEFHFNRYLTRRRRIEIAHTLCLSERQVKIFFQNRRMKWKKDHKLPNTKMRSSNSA
Chain of CRX (O43186 26-111 R41L): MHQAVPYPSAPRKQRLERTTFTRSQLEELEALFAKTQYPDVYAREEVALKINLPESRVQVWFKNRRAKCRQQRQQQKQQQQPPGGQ

The first test deals with T1, SIX6 (Homo sapiens, UniProt O95475 114-200, T165I).
T1 sequence: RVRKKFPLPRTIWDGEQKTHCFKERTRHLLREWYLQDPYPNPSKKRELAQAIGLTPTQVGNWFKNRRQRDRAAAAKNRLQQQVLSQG
In words: PBM; 200 nM protein, PBS. Particulars: dsDNA, one strand shown.
For CACGCCCC, the binding signal is 9.05 upbm affinity estimate (log intensity, higher = more binding, comparable within an allelic series).
On the same count and under the same terms, as for AGGTGCCC, the figure is 8.87 upbm affinity estimate (log intensity, higher = more binding, comparable within an allelic series); as for CCGTCGCC, 8.79 upbm affinity estimate (log intensity, higher = more binding, comparable within an allelic series).
For GCAGCTGC, the binding signal was 9.05 upbm affinity estimate (log intensity, higher = more binding, comparable within an allelic series).
Turning to CCAGGGGC, the binding signal was 8.84 upbm affinity estimate (log intensity, higher = more binding, comparable within an allelic series).
Consider AGACTATC, for which the binding signal was 10.1 upbm affinity estimate (log intensity, higher = more binding, comparable within an allelic series).
As for GGGGCCCC, the binding signal is 8.97 upbm affinity estimate (log intensity, higher = more binding, comparable within an allelic series).
Regarding CGCACCGC, the binding signal was 8.85 upbm affinity estimate (log intensity, higher = more binding, comparable within an allelic series).
Turning to ACGCAACG, the binding signal is 9.12 upbm affinity estimate (log intensity, higher = more binding, comparable within an allelic series).
The same measure, in the same setting: as for CTGCTGGC, the figure is 8.82 upbm affinity estimate (log intensity, higher = more binding, comparable within an allelic series).

The next test concerns the target HOXB9 (Homo sapiens, UniProt P17482 171-250, R186Q). In words: PBM; 200 nM protein, PBS. Particulars: dsDNA, one strand shown.
In the case of CACGCCCC, the binding signal is 8.47 upbm affinity estimate (log intensity, higher = more binding, comparable within an allelic series).
Consider GGATTACA, for which the binding signal was 9.52 upbm affinity estimate (log intensity, higher = more binding, comparable within an allelic series).
With CCAGGGGC, the binding signal was 8.39 upbm affinity estimate (log intensity, higher = more binding, comparable within an allelic series).
As to ATATTAAT, the binding signal was 11.5 upbm affinity estimate (log intensity, higher = more binding, comparable within an allelic series).
Consider ATTTATGG, for which the binding signal is 11.8 upbm affinity estimate (log intensity, higher = more binding, comparable within an allelic series).
In the case of GGGGCCCC, the binding signal was 8.63 upbm affinity estimate (log intensity, higher = more binding, comparable within an allelic series).

For a further test, the target named is HOXC9 (Homo sapiens, UniProt P31274 178-260, R222W). In words: PBM; 200 nM protein, PBS. Particulars: dsDNA, one strand shown.
Chain of HOXC9 (P31274 178-260 R222W): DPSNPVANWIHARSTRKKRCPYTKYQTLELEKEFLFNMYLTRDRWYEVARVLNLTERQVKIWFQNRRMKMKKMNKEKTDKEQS
ACCAGCCC: the binding signal was 9.62 upbm affinity estimate (log intensity, higher = more binding, comparable within an allelic series).
On the same count and under the same terms, as for GACGCGTC, the figure is 9.62 upbm affinity estimate (log intensity, higher = more binding, comparable within an allelic series); as for AGGGGACC, 9.53 upbm affinity estimate (log intensity, higher = more binding, comparable within an allelic series); as for GGGGACCC, 9.52 upbm affinity estimate (log intensity, higher = more binding, comparable within an allelic series).
For ATATTAAT, the binding signal is 11.1 upbm affinity estimate (log intensity, higher = more binding, comparable within an allelic series).
Consider ATTTATGG, for which the binding signal was 11.2 upbm affinity estimate (log intensity, higher = more binding, comparable within an allelic series).

In a further test the target is HOXA2 (Homo sapiens, UniProt O43364 129-215, Y150S). Briefly: PBM; 200 nM protein, PBS. Particulars: dsDNA, one strand shown.
Chain of HOXA2 (Homo sapiens, UniProt O43364 129-215, Y150S) (O43364 129-215 Y150S): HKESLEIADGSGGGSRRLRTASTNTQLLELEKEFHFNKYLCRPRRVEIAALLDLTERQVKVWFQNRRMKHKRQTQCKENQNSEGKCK
On to GCAGCTGC, for which the binding signal is 10.3 upbm affinity estimate (log intensity, higher = more binding, comparable within an allelic series).
Regarding GCCCGGGC, the binding signal is 10.4 upbm affinity estimate (log intensity, higher = more binding, comparable within an allelic series).
The same measure, in the same setting: the figure for CCAGGGGC is 10.3 upbm affinity estimate (log intensity, higher = more binding, comparable within an allelic series).
Consider GGGGCCCC, for which the binding signal is 10.5 upbm affinity estimate (log intensity, higher = more binding, comparable within an allelic series).

The next test deals with HOXA7 (Homo sapiens, UniProt P31268 116-202, W177C). In words: PBM; 200 nM protein, PBS. Particulars: dsDNA, one strand shown.
Chain of HOXA7 (P31268 116-202 W177C): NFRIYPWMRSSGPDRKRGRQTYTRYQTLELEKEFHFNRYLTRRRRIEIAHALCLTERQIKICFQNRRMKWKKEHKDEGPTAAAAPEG
Turning to ATATTAAT, the binding signal is 9 upbm affinity estimate (log intensity, higher = more binding, comparable within an allelic series).
With ATTTATGG, the binding signal was 8.83 upbm affinity estimate (log intensity, higher = more binding, comparable within an allelic series).
Consider TGCGATAA, for which the binding signal was 8.8 upbm affinity estimate (log intensity, higher = more binding, comparable within an allelic series).

A further test has as its target CRX (Homo sapiens, UniProt O43186 26-111, R41L). Briefly: PBM; 200 nM protein, PBS. The conditions noted are these: dsDNA, one strand shown.
Regarding CCCGACCC, the binding signal was 8.25 upbm affinity estimate (log intensity, higher = more binding, comparable within an allelic series).
On the same count and under the same terms, the figure for CACGCCCC is 8.33 upbm affinity estimate (log intensity, higher = more binding, comparable within an allelic series).
On to ACAGATTA, for which the binding signal was 12.6 upbm affinity estimate (log intensity, higher = more binding, comparable within an allelic series).
As to AGGTGCCC, the binding signal was 8.35 upbm affinity estimate (log intensity, higher = more binding, comparable within an allelic series).
For the sequence ACCAGCCC, the binding signal is 8.17 upbm affinity estimate (log intensity, higher = more binding, comparable within an allelic series).
With GACGCGTC, the binding signal is 8.22 upbm affinity estimate (log intensity, higher = more binding, comparable within an allelic series).
For CCGTCGCC, the binding signal was 8.24 upbm affinity estimate (log intensity, higher = more binding, comparable within an allelic series).
On to GCAGCTGC, for which the binding signal is 8.5 upbm affinity estimate (log intensity, higher = more binding, comparable within an allelic series).
For the sequence GCCCGGGC, the binding signal was 8.04 upbm affinity estimate (log intensity, higher = more binding, comparable within an allelic series).
Turning to AGATTAGC, the binding signal is 12.7 upbm affinity estimate (log intensity, higher = more binding, comparable within an allelic series).
On the same count and under the same terms, the figure for CAGATTAG is 12.6 upbm affinity estimate (log intensity, higher = more binding, comparable within an allelic series); for AGGGGACC it is 8.23 upbm affinity estimate (log intensity, higher = more binding, comparable within an allelic series); for GGATTACA it is 13 upbm affinity estimate (log intensity, higher = more binding, comparable within an allelic series).
CCAGGGGC: the binding signal is 8.19 upbm affinity estimate (log intensity, higher = more binding, comparable within an allelic series).
Same read-out and setting: as for GAGGTACC, the figure is 8.17 upbm affinity estimate (log intensity, higher = more binding, comparable within an allelic series).
Still for that read-out and setting: as for GGGGACCC, the figure is 8.26 upbm affinity estimate (log intensity, higher = more binding, comparable within an allelic series).
Turning to CCCGTCCC, the binding signal was 8.4 upbm affinity estimate (log intensity, higher = more binding, comparable within an allelic series).
With ATATTAAT, the binding signal was 11 upbm affinity estimate (log intensity, higher = more binding, comparable within an allelic series).
For the sequence ATAATCTG, the binding signal is 13 upbm affinity estimate (log intensity, higher = more binding, comparable within an allelic series).
As for ATTTATGG, the binding signal was 9.82 upbm affinity estimate (log intensity, higher = more binding, comparable within an allelic series).
As for TGCGATAA, the binding signal was 10.4 upbm affinity estimate (log intensity, higher = more binding, comparable within an allelic series).
Consider AGACTATC, for which the binding signal was 9.45 upbm affinity estimate (log intensity, higher = more binding, comparable within an allelic series).
Consider TAATCTGA, for which the binding signal was 12.6 upbm affinity estimate (log intensity, higher = more binding, comparable within an allelic series).
As for GGGGCCCC, the binding signal is 8.38 upbm affinity estimate (log intensity, higher = more binding, comparable within an allelic series).
With CGCACCGC, the binding signal is 8.26 upbm affinity estimate (log intensity, higher = more binding, comparable within an allelic series).
With CCCCTGGA, the binding signal was 8.4 upbm affinity estimate (log intensity, higher = more binding, comparable within an allelic series).
In the case of ACTAATCG, the binding signal was 11.3 upbm affinity estimate (log intensity, higher = more binding, comparable within an allelic series).
With ATTATCTC, the binding signal is 11.5 upbm affinity estimate (log intensity, higher = more binding, comparable within an allelic series).
With ACGCAACG, the binding signal is 8.43 upbm affinity estimate (log intensity, higher = more binding, comparable within an allelic series).
For CTGGGGCA, the binding signal was 8.28 upbm affinity estimate (log intensity, higher = more binding, comparable within an allelic series).
As for CTGCTGGC, the binding signal is 8.2 upbm affinity estimate (log intensity, higher = more binding, comparable within an allelic series).
Turning to GTGGATTA, the binding signal is 13.1 upbm affinity estimate (log intensity, higher = more binding, comparable within an allelic series).
In the case of CCAGATTA, the binding signal was 12.7 upbm affinity estimate (log intensity, higher = more binding, comparable within an allelic series).

The next test addresses HOXA4 (Homo sapiens, UniProt Q00056 201-287, W262F). Briefly: PBM; 200 nM protein, PBS. The conditions noted are these: dsDNA, one strand shown.
As for CACGCCCC, the binding signal was 9.99 upbm affinity estimate (log intensity, higher = more binding, comparable within an allelic series).
On to GGGGCTCA, for which the binding signal was 9.78 upbm affinity estimate (log intensity, higher = more binding, comparable within an allelic series).
As to CCCGTCCC, the binding signal was 9.95 upbm affinity estimate (log intensity, higher = more binding, comparable within an allelic series).

The target in another test is ALX3 (Homo sapiens, UniProt O95076 139-225, N203S). Briefly: PBM; 200 nM protein, PBS. The conditions noted are these: dsDNA, one strand shown.
Chain of ALX3 (O95076 139-225 N203S): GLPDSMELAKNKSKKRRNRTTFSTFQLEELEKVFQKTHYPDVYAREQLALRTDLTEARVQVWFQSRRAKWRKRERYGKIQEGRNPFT
Take GCAGCTGC: the binding signal is 7.82 upbm affinity estimate (log intensity, higher = more binding, comparable within an allelic series).
Consider CCAGGGGC, for which the binding signal is 7.65 upbm affinity estimate (log intensity, higher = more binding, comparable within an allelic series).
Consider ATATTAAT, for which the binding signal was 8.74 upbm affinity estimate (log intensity, higher = more binding, comparable within an allelic series).

In a further test the target is HOXA2 (Homo sapiens, UniProt O43364 129-215). In words: PBM; 200 nM protein, PBS. The conditions noted are these: dsDNA, one strand shown.
Chain of HOXA2 (Homo sapiens, UniProt O43364 129-215) (O43364 129-215): as the sequence (O43364 129-215 Y150S) above, with S22Y counted along it
As for GCAGCTGC, the binding signal was 7.36 upbm affinity estimate (log intensity, higher = more binding, comparable within an allelic series).
Same read-out and setting: the figure for GCCCGGGC is 7.45 upbm affinity estimate (log intensity, higher = more binding, comparable within an allelic series); for CCAGGGGC it is 7.27 upbm affinity estimate (log intensity, higher = more binding, comparable within an allelic series); for GGGGCCCC it is 7.38 upbm affinity estimate (log intensity, higher = more binding, comparable within an allelic series).
